Experimental data reported in PubChem BioAssay (NCI).
This is part of a sample that, as a whole, favours compounds with a hit. Of some 83,000 tested, about 20% had one in any assay.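 96-well plates, one dose, 48 hours. Percent growth reported; active if below 10.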 Values without a mark were called inactive. Activity calls are given as the source filed them.

Columns and labels:
Assay in all cases: NCI-60 one-dose screen, 48 h (100 = growth as untreated, 0 = no growth, -100 = all killed)
Settings in all cases: 10 µM unless noted
DU-145 prostate = system: DU-145 prostate
K-562 leukemia = system: K-562 leukemia
MALME-3M melanoma = system: MALME-3M melanoma
MDA-MB-231 breast = system: MDA-MB-231 breast
RXF 393 renal = system: RXF 393 renal
SF-268 CNS = system: SF-268 CNS
SF-295 CNS = system: SF-295 CNS
SF-539 CNS = system: SF-539 CNS
UACC-257 melanoma = system: UACC-257 melanoma
M14 melanoma = system: M14 melanoma
HCT-15 colon = system: HCT-15 colon
HT29 colon = system: HT29 colon
SNB-75 CNS = system: SNB-75 CNS
SNB-19 CNS = system: SNB-19 CNS
U251 CNS = system: U251 CNS
PC-3 prostate = system: PC-3 prostate
SK-MEL-5 melanoma = system: SK-MEL-5 melanoma
UACC-62 melanoma = system: UACC-62 melanoma
LOX IMVI melanoma = system: LOX IMVI melanoma
SK-MEL-28 melanoma = system: SK-MEL-28 melanoma

Row | Compound | growth (DU-145 prostate) | growth (K-562 leukemia) | growth (MALME-3M melanoma) | growth (MDA-MB-231 breast) | growth (RXF 393 renal) | growth (SF-268 CNS) | growth (SF-295 CNS) | growth (SF-539 CNS) | growth (UACC-257 melanoma) | growth (M14 melanoma) | growth (HCT-15 colon) | growth (HT29 colon) | growth (SNB-75 CNS) | growth (SNB-19 CNS) | growth (U251 CNS) | growth (PC-3 prostate) | growth (SK-MEL-5 melanoma) | growth (UACC-62 melanoma) | growth (LOX IMVI melanoma) | growth (SK-MEL-28 melanoma)
1 | COc1cccc(C(=O)NCCNc2cc(-c3cn(-c4ccccc4)nc3-c3cccc(OC)c3)ccn2)c1 | 64% | 32.4% | 81% | 62.1% | 74.2% | 68.9% | 58.3% | 87.3% | 46.9% | 51.3% | 41.8% | 22.6% | 74.5% | 78% | 48.4% | 25.4% | 39.3% | 55.1% | 62.1% | 80.2%
2 | NC(=N\N=C/c1ccccc1[N+](=O)[O-])/C(N)=N\N=C/c1ccccc1[N+](=O)[O-] | 107% | 101% | 146% | 107% | 103% | 99.7% | 105% | 97.2% | 113% | 111% | 105% | 103% | 97.9% | 106% | 108% | 102% | 105% | 108% | 104% | 118%
3 | COc1cc(/C=N/n2c(CN3CCOCC3)nc3ccccc3c2=O)cc(OC)c1OC | 115% | 97.2% | 106% | 102% | 117% | 98.1% | 98.6% | 97.9% | 97% | 102% | 106% | 103% | 94.4% | 95.7% | 98.7% | 101% | 101% | 97.6% | 100% | 99.3%
4 | COc1ccc(-c2nc3c(N)c(CO)c(C)nc3o2)cc1 | 102% | 91.5% | 96.7% | 111% | 96% | 94.9% | 99.1% | 93.9% | 101% | 106% | 102% | 97.7% | 98.9% | 111% | 96.5% | 103% | 95.3% | 97.7% | 93.5% | 106%
5 | Cn1c(I)c(C#C[Si](C)(C)C)c(=O)n(C(=O)c2ccccc2)c1=O | 0.184% (active) | -95.2% (active) | -10.3% (active) | 64.2% | -81.5% (active) | -18% (active) | 87.9% | 69.4% | -20.8% (active) | -54.7% (active) | 6.55% (active) | 1.95% (active) | 52.2% | 95.8% | 24.8% | -56.8% (active) | 55.1% | 69.9% | -90.4% (active) | -65.6% (active)
6 | O=C(COc1ccc(/C=C2\Oc3ccccc3C2=O)cc1)Nc1nc2ccccc2s1 | -74.8% (active) | 27.9% | 24.5% | 44.8% | 14.2% | 13.4% | 628% | -88.3% (active) | 110% | 95.4% | 98.2% | 93.2% | -16.2% (active) | 92.4% | 4.73% (active) | 13.7% | 95.6% | 82.4% | -71.7% (active) | 137%
7 | CC/C=C\C/C=C\C[C@H](O)C/C=C1/C(=O)C=C[C@@H]1C/C=C\CCCC(=O)O | 35.4% | 10.5% | 47% | 25.6% | 68.5% | 53.9% | 86.2% | 32.7% | 31.3% | 14.3% | 48% | 12.6% | 80.7% | 44.3% | -27.9% (active) | 30.1% | 20.7% | -43.4% (active) | -10.1% (active) | 17.5%
8 | CC(=O)c1ccc(NCC(=O)Nc2ccccn2)cc1 | 107% | 95.6% | 97.6% | 94.1% | 117% | 97.1% | 109% | 106% | 106% | 106% | 109% | 109% | 92.7% | 100% | 102% | 96.4% | 99.9% | 97% | 101% | 115%
9 | O=C(NC(Cc1nnc2n(Cc3ccccc3)c(=O)c3c4c(sc3n12)CCCC4)c1ccc(Cl)cc1)c1ccccc1 (stereo not given) | 96.7% | 91.9% | 75.4% | 83.2% | 34.3% | 102% | 71.7% | 80.2% | 105% | 68% | 68.3% | 89.1% | 73.7% | 88.5% | 91.8% | 97.8% | 81.9% | 63.1% | 79.4% | 103%
10 | CC(=O)c1nc(Nc2ccc(C)cc2)sc1C | 102% | 97.6% | 113% | 91.3% | 96.2% | 91% | 104% | 101% | 92.1% | 97.1% | 94.1% | 105% | 75% | 93.1% | 95.8% | 93.1% | 98.6% | 98.6% | 100% | 95.2%
11 | COc1ccc(-c2cc(-c3cc(OC)ccc3OC)nc(SCC(=O)c3ccccc3)c2C#N)cc1 | 106% | 105% | 88.9% | 94.4% | 97.2% | 99% | 104% | 94.8% | 101% | 98.1% | 109% | 95% | 68% | 107% | 90.4% | 88.3% | 98.8% | 78.4% | 92.1% | 103%
12 | Cn1cc(-c2csc(-c3cccc(F)c3)n2)c2cccnc21 | -62.7% [100 µM] (active) | 2.45% [100 µM] (active) | -39.1% [100 µM] (active) | -50.1% [100 µM] (active) | -30.7% [100 µM] (active) | -40.5% [100 µM] (active) | -51.9% [100 µM] (active) | -74.9% [100 µM] (active) | -37.6% [100 µM] (active) | -77.2% [100 µM] (active) | -43.3% [100 µM] (active) | -71.7% [100 µM] (active) | -29.4% [100 µM] (active) | -62.8% [100 µM] (active) | -36.4% [100 µM] (active) | -42% [100 µM] (active) | -86.1% [100 µM] (active) | -67% [100 µM] (active) | -54.3% [100 µM] (active) | -57.8% [100 µM] (active)
13 | O=C(Nc1ccccc1Cl)Oc1ccc(-c2ccccc2)cc1 | 120% | 110% | 122% | 107% | 109% | 119% | 114% | 95.1% | 111% | 107% | 104% | 103% | 84.2% | 98.4% | 112% | 99.8% | 99.9% | 89% | 106% | 151%
14 | COc1cc(/C=C2\C(=O)ON=C2C)cc(OC)c1OC | 108% | 95% | 102% | 98.3% | 114% | 95.7% | 100% | 94.7% | 103% | 96% | 102% | 103% | 80.4% | 95.6% | 100% | 97.3% | 101% | 97% | 96.2% | 103%
15 | COC(=O)[C@]12CC[C@@H](C)[C@H](C)[C@@H]1C1=CC[C@@H]3[C@@]4(C)C(C=O)=C[C@@](C)(COS(C)(=O)=O)[C@@H]4C(=O)C[C@@]3(C)[C@]1(C)CC2 | 41.2% | 21.3% | 83.6% | 37.2% | 73.8% | 40.2% | 37.3% | 65.7% | 52.6% | 36.8% | 21.4% | 26.9% | 38.7% | 41.7% | 26% | 12% | 63.8% | 38.6% | 35.7% | 74.2%
